Test results from ChEMBL document CHEMBL1201862, “PubChem BioAssay data set” (2004).

Species: Homo sapiens
Experiment: Quantitative High-Throughput Screen for Compounds Blocking the Interaction Between CBF-beta and RUNX1 for the Treatment of Acute Myeloid Leukemia: Summary. [Related pubchem assays (depositor defined):AID1477, AID504370, AID504374, AID504375]; call rule not given here
Format: functional
For `CC1CC(NC(=O)C2C3CCC(O3)C2C(=O)O)CC(C)(C)C1` (centres undefined), the Potency was 112 nM (active).
In the case of `O=C(O)CCCC[C@@H]1SC[C@@H]2NC(=O)N[C@@H]21`, the Potency is reported as 1780 nM (active).
With `CCCCn1c(NS(=O)(=O)c2ccccc2)c(C(=O)OCC)c2nc3ccccc3nc21` the Potency was 112 nM (active).
With `O=C(O)CCCC[C@@H]1SC[C@H]2NC(=O)N[C@@H]12` the Potency was 12600 nM (active).
